According to ChEMBL document CHEMBL3988442, “University of Dundee, Small-Polar-MMV Screening Library” (2021):
Among all 66,000 compounds or so, about 960 (1.5%) showed an effect of 50% or more. Many of the other results were omitted from the sample, so strong results are more common in it than they were.

System: Trypanosoma brucei
Assay: Trypanosoma brucei 72 hour study
Assay type: functional, organism-based
Design: scale not given: in the data most compounds retested in dose-response had high values

COC(=O)c1cccc(C(=O)NCc2ccc3c(c2)CCCN3C)c1
Percent Effect (30.3 µM, […]): 1.912%

CN1CCCc2cc(CNC(=O)c3ccc(-n4cnnc4)cc3)ccc21
Percent Effect (30.3 µM, […]): 53.86%

CN1CCCc2cc(CNC(=O)c3cc[n+]([O-])cc3)ccc21
Percent Effect (30.3 µM, […]): 2.114%

CN1CCCc2cc(CNC(=O)c3ccncc3)ccc21
Percent Effect (30 µM, 30.03 µM): 8.977%

CC(C)Oc1ccc(C(=O)NCc2ccc3c(c2)CCCN3C)cn1
Percent Effect (30.3 µM, […]): 9.808%

COc1cc(C(=O)NCc2ccc3c(c2)CCCN3C)cc(OC)c1Br
Percent Effect (30.3 µM, […]): 56.02%

CC(C)n1c(=O)c2ccccc2n(CCCN(C)C)c1=O.Cl
Percent Effect (30 µM, 30.03 µM): 2.697%

COCC(=O)Nc1ccnn1-c1ccc(Cl)cc1
Percent Effect (30.3 µM, […]): 12.6%

Cc1ncc2c(n1)C1(CCN(C(=O)C(C)C)CC1)OCC2.Cl
Percent Effect (30.3 µM, […]): -4.848%

O=C(Cn1ccc2sccc2c1=O)NCc1ccccc1F
Percent Effect (30 µM, 30.03 µM): 1.93%

Clc1cc(NCc2ccncc2)nc2[nH]ccc12
Percent Effect (30 µM, 30.03 µM): -24.9%

O=C(NCCc1ccccc1)C1CCC(Cn2cnnn2)CC1 (centres undefined)
Percent Effect (30 µM, 30.03 µM): 56%

COc1ccccc1CCNC(=O)C1CCC(Cn2cnnn2)CC1 (centres undefined)
Percent Effect (30 µM, 30.03 µM): -33.08%

COc1ccc(CCNC(=O)C2CCC(Cn3cnnn3)CC2)cc1 (centres undefined)
Percent Effect (30 µM, 30.03 µM): 42.94%

Cl.Clc1ccccc1CN1CCc2nc(C3CCNCC3)ncc2C1
Percent Effect (30.3 µM, […]): 9.906%

O=C(NCCCOCC1CC1)Nc1ccc(-n2cncn2)c(F)c1
Percent Effect (10 µM): -25.61%

CNS(=O)(=O)c1ccccc1N1CCN(C(=O)NC(C)C)CC1
Percent Effect (30 µM, 30.03 µM): -6.64%

CC(=O)c1ccc(N2CCN(C(=O)NC(C)c3ccc(C)o3)CC2)cc1 (centres undefined)
Percent Effect (30 µM, 30.03 µM): 19.85%

CC(C)[C@H](NC(=O)N1CCN(c2ccc(Cl)cc2)CC1)C(=O)NC1CC1
Percent Effect (30 µM, 30.03 µM): -23.38%

C[C@H](NC(=O)N1CCN(c2ccc(Cl)cc2)CC1)C(=O)N1CCSCC1
Percent Effect (30 µM, 30.03 µM): -37.38%

CC(C)NC(=O)C(NC(=O)N1CCN(c2ccc(Cl)cc2)CC1)C(C)C (centres undefined)
Percent Effect (30 µM, 30.03 µM): 55.67%

CC(C)NC(=O)[C@H](C)NC(=O)N1CCN(c2ccc(Cl)cc2)CC1
Percent Effect (30 µM, 30.03 µM): 36.61%

CC(NC(=O)N1CCN(c2ccc(Cl)cc2)CC1)C(=O)N1CCSCC1 (centres undefined)
Percent Effect (30 µM, 30.03 µM): 25.8%

CN(C(=O)NC1CC1)C1CCN(c2ccc(Cl)cc2)CC1
Percent Effect (30 µM, 30.03 µM): -50.01%

Cn1cc(NC(=O)CNC(=O)N2CCN(c3ccc(Cl)cc3)CC2)cn1
Percent Effect (30.3 µM, […]): 4.499%

CC(C)NC(=O)C(C)NC(=O)N1CCN(c2ccc(Cl)cc2)CC1 (centres undefined)
Percent Effect (30 µM, 30.03 µM): 51.3%

CC(C)C(NC(=O)N1CCN(c2ccc(Cl)cc2)CC1)C(=O)NC1CC1 (centres undefined)
Percent Effect (30 µM, 30.03 µM): 53.99%

CC(C)NC(=O)[C@@H](NC(=O)N1CCN(c2ccc(Cl)cc2)CC1)C(C)C
Percent Effect (30 µM, 30.03 µM): 72.09%

COc1c(C)cnc(CN(C)C2CCN(C3CCOCC3)CC2)c1C
Percent Effect (30 µM, 30.03 µM): -11.24%

Cn1nccc1C(=O)N1CC[C@]2(C[C@H](OCc3ccccn3)CO2)C1.O=C(O)C(F)(F)F
Percent Effect (30.3 µM, […]): -48.61%

CC(NC(=O)Nc1nccs1)C(=O)NC1CCCC1 (centres undefined)
Percent Effect (30 µM, 30.03 µM): -0.2762%

CC(C)c1n[nH]c(C2CN(C(=O)CCn3ccccc3=O)CCO2)n1 (centres undefined)
Percent Effect (30 µM, 30.03 µM): 52.13%

CCN(CC)S(=O)(=O)c1ccc(CNC(=O)N2CCC(C#N)CC2)cc1
Percent Effect (30 µM, 30.03 µM): 70.46%

CCNc1nc(-c2cccnc2)c(-c2ccnc(NCCO)n2)s1
Percent Effect (30.3 µM, […]): 9.967%

CN(C)C(=O)c1cccc(NC(=O)N(CCO)Cc2ccsc2)c1
Percent Effect (30 µM, 30.03 µM): -3.434%

O=C(O)C(F)(F)F.O=C1C[C@H]2[C@@H](CCN2C(=O)Cc2cccs2)N1Cc1ccncc1
Percent Effect (30.3 µM, […]): -0.2658%

Cc1cnc2n(c1=O)CC(C(=O)Nc1ccon1)CS2 (centres undefined)
Percent Effect (30 µM, 30.03 µM): -0.7773%

Cc1nc(CN2CC[C@H](OCC3CC3)[C@@H]2Cc2cccnc2)cs1.O=C(O)C(F)(F)F.O=C(O)C(F)(F)F
Percent Effect (30.3 µM, […]): -53.44%

O=C(NCC1CCCO1)N1CCN(Cc2ccc3c(c2)CCO3)CC1 (centres undefined)
Percent Effect (30.3 µM, […]): 17.02%

Cn1cc(C2CCCN2C(=O)c2cnc(C3CC3)s2)cn1 (centres undefined)
Percent Effect (30 µM, 30.03 µM): -42.9%

CN1CC(C(=O)NCCc2ccn(-c3ccc(F)cc3)n2)CC1=O (centres undefined)
Percent Effect (30.3 µM, […]): -29.7%

COc1ccc2c(c1)nc1n2[C@@H](CNC(=O)c2ccccn2)COC1
Percent Effect (30 µM, 30.03 µM): -12.62%

Cc1ccc(C2COCCN2C(=O)c2ccc(F)c(F)c2)o1 (centres undefined)
Percent Effect (30 µM, 30.03 µM): 29.67%

Cc1cccc(CNCC2COC3(CCCCC3)O2)c1C (centres undefined)
Percent Effect (30 µM, 30.03 µM): -30.8%

O=C(NCCN1CCCCC1)c1nc(-c2ccc3cc[nH]c3c2)no1
Percent Effect (30 µM, 30.03 µM): 29.87%

O=C1N[C@H]2OCCC[C@H]2[C@H](c2ccccc2)N1
Percent Effect (30 µM, 30.03 µM): -11.46%

FC1(F)CCN(Cc2cccnc2)CC12CCN(c1cnccn1)C2.O=C(O)C(F)(F)F.O=C(O)C(F)(F)F.O=C(O)C(F)(F)F (centres undefined)
Percent Effect (30.3 µM, […]): -8.346%

CC(NC(=O)c1ccc(=O)n(C)c1)c1ccccc1-n1cccn1 (centres undefined)
Percent Effect (30 µM, 30.03 µM): -14.43%

Fc1cccc(N2CCCC3(CN(Cc4cccnc4)CCO3)C2)c1.O=C(O)C(F)(F)F.O=C(O)C(F)(F)F.O=C(O)C(F)(F)F (centres undefined)
Percent Effect (30.3 µM, […]): 86.99%
